High-throughput results deposited in PubChem BioAssay by National Center for Advancing Translational Sciences (NCATS).
POLI inh – blocks human DNA polymerase iota activity. 390,000 compounds, 1% hits. Pol iota fluorescent replication assay, 10 min. Potency, µM (titrated, usually from 115 µM), most hits filed as inhibitors. Q9UNA4
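Fluorescent replication assay read twice, at 0 min and 10 min after adding 50 nM (final) substrate. Enzyme (10 nM) and compounds were first incubated 15 min at room temperature; enzyme-free buffer wells were negative controls.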
Pol kappa inh – DNA polymerase kappa (human) inhibition | Q9UBT6 | purified Pol kappa, fluorescent DNA synthesis assay, 10 min | Potency, µM (titrated, usually from 107 µM), actives largely listed as inhibitors | 400,000 compounds, 0.53% hits | AID 588579
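Enzyme at 10 nM met test compounds for 15 min at room temperature. Substrate addition (50 nM final) began the reaction, which was monitored by fluorescence at 0 and 10 min.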
Pol beta inh – DNA polymerase beta (human) inhibition. P06746. Pol beta primer extension/strand displacement, fluorescence kinetic. Potency, µM (highest dose often 114 µM), usual class: inhibitors. 340,000 compounds, 1.3% hits
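Pol beta (10 nM) and compounds were preincubated 15 min at room temperature, then 50 nM substrate (final) started primer extension/strand displacement. Reads were taken at 0 and 10 min; concentration-response data were fitted to a four-parameter Hill equation.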
Pol eta inh – DNA polymerase eta (human) inhibition; recombinant Pol eta, fluorescent DNA replication assay; Potency, µM (top dose mostly 114 µM), most hits filed as inhibitors; 390,000 compounds, 1.2% hits
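Fluorescent replication assay: 50 nM final substrate added after a 15 min room-temperature compound preincubation with 10 nM enzyme. Signal taken at 0 min and again at 10 min.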
TDP1 block – blocks human tyrosyl-DNA phosphodiesterase 1; Q9NUW8; recombinant TDP1, AlphaScreen DNA substrate cleavage; Potency, µM (highest dose often 130 µM), most hits filed as inhibitors; 350,000 compounds, 0.28% hits; AID 485290; further: nearly all actives have a fitted effect of over 40% in size
Target sequence (Q9NUW8 whole entry, looked up): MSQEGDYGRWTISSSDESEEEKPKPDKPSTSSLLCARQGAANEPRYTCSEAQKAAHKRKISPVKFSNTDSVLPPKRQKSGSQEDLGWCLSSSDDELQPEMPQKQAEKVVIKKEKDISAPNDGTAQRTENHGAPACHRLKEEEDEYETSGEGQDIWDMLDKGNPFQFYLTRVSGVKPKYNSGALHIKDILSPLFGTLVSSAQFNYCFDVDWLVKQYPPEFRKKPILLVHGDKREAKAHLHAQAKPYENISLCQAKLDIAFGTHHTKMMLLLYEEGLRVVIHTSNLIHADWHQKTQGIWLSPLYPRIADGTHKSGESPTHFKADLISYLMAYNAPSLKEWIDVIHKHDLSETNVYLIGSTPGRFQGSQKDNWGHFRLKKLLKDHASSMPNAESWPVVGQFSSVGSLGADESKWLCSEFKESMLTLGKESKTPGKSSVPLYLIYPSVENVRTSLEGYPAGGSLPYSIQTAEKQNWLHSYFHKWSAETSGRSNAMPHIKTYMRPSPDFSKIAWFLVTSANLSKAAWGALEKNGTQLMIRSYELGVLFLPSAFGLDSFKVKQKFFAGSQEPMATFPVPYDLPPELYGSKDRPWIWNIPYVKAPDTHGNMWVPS
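Here, a 5' biotin and 3' phosphotyrosine-FITC DNA oligonucleotide reports Tdp1 activity: intact substrate bridges AlphaScreen beads, while cleavage leaves a 3' phosphate and drops signal. All incubations at room temperature.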
A number is an active result; 0 = inactive; ? = inconclusive; - = not tested or not shown; ! = not confirmed by another sample; [ ] = dose if it differs, or a comment. The list is not random: actives were taken first. Their share in the collection is about 2.4%. The call rests on the fitted dose curve; in most records, active means well fitted curve in the direction sought with a large enough effect; inconclusive means small, poorly fitted or top-dose-only effect, or another doubt; inactive means no such curve, though single readings can be large; an effect the other way counts as inactive or inconclusive.

SMILES | POLI inh | Pol kappa inh | Pol beta inh | Pol eta inh | TDP1 block
CCOc1cccc(NC(=O)CSc2sc3c(O)cc(=O)[nH]c3c2C#N)c1 | 0 | 0 | 0 | 0 | 0
Cc1ccc(Cn2c(C(=O)O)c(CNCc3ccc(OC(C)C)cc3)c3ccc(C)cc32)cc1 | 0 | 0 | ? | 0 | 0
O=C(COC(=O)CNC(=O)c1ccccc1)Nc1ccccc1Cl | 0 | 0 | 0 | 0 | 0
C#CCOc1ccccc1/C=N/NC(=O)c1ccccc1OCc1ccccc1 | 0 | 0 | 0 | 0 | 0
COc1cccc(NC(=O)/C(C#N)=C\c2cn(Cc3ccc(C)cc3)c3ccccc23)c1 | 0 | 0 | 0 | 0 | 0[12.3 µM]
O=C1C2CCCCN2C(=O)N1CCCCN1CCN(c2cccc(Cl)c2)CC1 (centres undefined) | 0 | 0 | 0 | 0 | 0
CCOc1ccccc1CNc1ccc(O)cc1 | 7.1µM | 0 | 0 | 50µM | 0
Cc1ccc(CNC(=O)CN2CCN(Cc3ccc(F)cc3)C2=O)cc1 | 0 | 0 | 0 | 0 | 0
CN(C)c1ccc(CC2C(=O)Nc3ccccc32)cc1 (centres undefined) | 25.1µM | 0 | 0 | 0 | 0
C#Cc1ccc([C@@H]2C=C(C(=O)NC3CC3)O[C@H](OCCCCO)C2)cc1 | 0 | 0 | 0 | 0 | 0
COc1ccc(NC(=S)Nc2ccc3nsnc3c2)cc1 | 3.55µM | 0 | 0 | 7.08µM | 0
O=C(CSc1nc(O)cc(=O)[nH]1)Nc1ccc2c(c1)CCC2 | 16µM | 79µM | ? | 0 | -
Cc1cc(C)c(NC(=O)COC(=O)c2ccc([N+](=O)[O-])s2)c(C)c1 | 0 | 0 | 0 | 0 | 0
COc1ccc(Nc2c(-c3ccc(C)o3)nc3ccc(Cl)cn23)cc1 | 0 | 0 | 0 | 0 | 0
Cc1ccccc1N1C(S)=C(C#N)C(=O)NC1c1cccs1 (centres undefined) | ? | 0 | 0 | ? | 0
O=C(O)c1ccc2c3n(nc2c1)-c1ccc(Cl)cc1CO3 | 15.8µM | 31.6µM | 20µM | 0 | -
O=C1CSC(=S)N1/N=C/c1ccc2c(c1)OCCO2 | ? | 0 | 0 | 0 | -
COc1ccc(/C=N/Nc2nn3cnnc3c3ccccc23)cc1 | 0 | 0 | 1.78µM | ? | 0
COc1ccc(C)cc1NC(=O)C(OC(=O)CNC(=O)c1cc(C)cc(C)c1)c1ccccc1 (centres undefined) | 0 | 0 | 0 | 0 | 0
CC(C)(C)n1ncc2c(=O)n(Cc3cccc(OC(F)F)c3)cnc21 | 0 | 0 | - | - | -
CCCN(Cc1cccs1)C(=O)Nc1cc(C)cc(C)c1 | 0 | 0 | 0 | 0 | 0
Oc1ccc(/C=N/N2CCCCC2)c(O)c1O | ? | ? | 35µM | 0 | -
CN(C)c1ccc(/C=C/C=C2/SC(=S)N(c3ccccc3)C2=O)cc1 | ? | 0 | 0 | 0 | 0
CCC1CN(C(=O)N2CCC(C(=O)NCCN(CC)CC)CC2)c2cc(C)ccc2O1 (centres undefined) | 0 | 0 | 0 | 0 | 0
CCOC(=O)c1noc2nc(C)n(CC(=O)Nc3ccc(OC)c(Cl)c3)c(=O)c12 | 0 | 0 | 20µM | 0 | 0
SMILES | POLI inh | Pol kappa inh | Pol beta inh | Pol eta inh | TDP1 block
C[C@H](C(=O)O)c1cccc(C(=O)c2ccccc2)c1 | 0 | 11µM! | - | 0 | 0
O=C(/C=C/c1ccc(F)cc1)NCc1ccco1 | ? | 0 | 56.2µM | ? | 0
COc1ccc(NS(=O)(=O)c2cccc(C(=O)NN=Cc3cc(Br)c(O)c(Br)c3)c2)cc1 | 16µM | ? | - | 45µM | 0
C=CCN1C(=O)/C(=N/n2cnnc2)c2ccccc21 | 31.6µM | 0 | 0 | 0 | 0
CCn1cc(C(=O)O)c(=O)c2cc(F)c(N3CCN(S(=O)(=O)c4ccc(NC(C)=O)cc4)CC3)cc21 | 0 | 0 | 20µM | ? | -
O=c1cc(-c2ccc(O)c(O)c2)oc2cc(O[C@@H]3O[C@H](CO)[C@@H](O)[C@H](O)[C@H]3O)cc(O)c12 | 6.3µM | 2.5µM | - | 8.9µM | 0
O=C(/C=C/c1c(Cl)nc2ccccn12)N1CCN(c2ccc(F)cc2)CC1 | 0 | 0 | ? | 0 | 79.4µM
Cc1ccc(S(=O)(=O)N(CC(O)Cn2c3ccccc3c3ccccc32)c2cccc(C(N)=O)c2)cc1 (centres undefined) | 0 | 0 | 0 | 0 | -
Cn1c2cc(C(=O)O)sc2c2cnn(Cc3ccccc3F)c(=O)c21 | - | - | - | - | 0
O=C(O)c1cc(S(=O)(=O)Nc2ccc3oc(=O)sc3c2)ccc1O | ? | ? | 50.1µM | 14.1µM | 0
COc1ccc2c(CNC3CCCCCC3)c(C(=O)O)n(Cc3ccc(C)cc3)c2c1 | 0 | 0 | 0 | 0 | 0
CCOc1ccccc1CNC(=O)c1ccc(CS(=O)Cc2cccc(Cl)c2)o1 (centres undefined) | 0 | 0 | 0 | 0 | 0
CCCN1CNc2c(c(=O)[nH]c(=S)n2CCc2ccc(Cl)cc2)C1 | 0 | 0 | - | - | 0
O=c1c2ccccc2sn1-c1ccc(Cl)c(S(=O)(=O)N2CCOCC2)c1 | 79.4µM | 0 | - | - | 0
Cc1cccc(C(=O)NNC(=O)c2ccc(-c3ccccc3)cc2)c1 | 0 | ? | ? | 0 | 0
CCOC(=O)CNC(=O)C1CCCCC1 | 0 | 0 | - | - | 0
COc1cc(/C=N/NC(=O)c2ccc3c(c2)OCCO3)cc(Br)c1O | 0 | 0 | 0 | 0 | -
O=C(O)c1cc(-c2ccco2)nc2ccc(Br)cc12 | 2.8µM! | 7.1µM! | 3.2µM! | 2.5µM! | 0
CCc1ccc(Nc2nnc(SCC(=O)NC(=O)CN3CCCC3=O)s2)cc1 | 44.7µM | 0 | - | 44.7µM | 17.8µM
Cc1ccc(CCNC(=O)c2ccc3c(c2)c(C)c(C)n3Cc2ccccc2)cc1 | 0 | 0 | 0 | 0 | 0
CN(CC(=O)Nc1ccc(Cl)cc1)C(=O)CCc1ccccc1 | 89µM | 0 | 0 | 0 | 0
O=C(NCc1ccccc1)C1CCN(S(=O)(=O)c2ccc3c(c2)CCCN3C(=O)C2CCC2)CC1 | 0 | 0 | 0 | 0 | 0
O=C(Nc1cccc(-c2cscn2)c1)C1CCN(Cc2ccc(CO)o2)CC1 | 50.1µM | ? | 0 | 0 | 0
O=C(O)c1cc(N/N=C/c2c(O)ccc3ccccc23)ccc1Cl | ? | ? | 79µM | ? | -
O=C(COc1ccccc1C(=O)Nc1cccnc1)Nc1ccc(Br)cc1 | 0 | 0 | - | - | -
SMILES | POLI inh | Pol kappa inh | Pol beta inh | Pol eta inh | TDP1 block
CS(=O)(=O)N(CC(=O)NCc1ccco1)c1ccc(OCc2ccccc2)cc1 | ? | 0 | 15.8µM | 0 | 0
COc1ccccc1Nc1nnc(SCC(=O)N2CCCC2=O)s1 | 0 | 0 | 0 | 0 | 0
COc1ccc(/C=N/NC(=O)c2cc(Br)ccc2O)cc1Cn1cc(Cl)cn1 | 0 | 0 | ? | ? | 0
COc1cccc(CNc2ncnc3c2nnn3C)c1 | 0 | 0 | 0 | 0 | 0
COc1cc(/C=c2\sc3nc(=O)c(-c4ccccc4)nn3c2=O)ccc1OCCC(C)C | 0 | 0 | 0 | 0 | 0
COc1ccc(C2c3c(N)nc(Cc4ccccc4)nc3Oc3ccc4ccccc4c32)cc1OC (centres undefined) | - | - | - | - | 0
O=C(/C=C/c1ccc(O)c(O)c1)c1ccc(O[C@@H]2O[C@H](CO)[C@@H](O)[C@H](O)[C@H]2O)c(O)c1O | - | 0.19µM | - | - | -
